# Records with an inconclusive call do not appear. Where a call stands in place of a potency, no number is given. Activity calls are given as the source filed them. The call rests on the fitted dose curve.
# Test: qHTS assay to identify small molecule agonists of the NFkB signaling pathway - cell viability counter screen (AID 1159515); further: nearly all actives have a fitted effect of over 55% in size
# Conditions: NFkB-bla ME-180 viability, CellTiter-Glo luminescence, 5 h; series mostly up to 61 µM
# Procedure, shortened: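 Parallel cytotoxicity counter screen in ME-180 cells carrying an NFkB-response-element beta-lactamase reporter, 2,000 cells/well. Compound exposure lasted 5 hr at 37 C, 5% CO2. Cell viability was quantified by CellTiter-Glo luminescence.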
row,SMILES,Potency
1,Cc1ccc(C)o1,inactive
2,CCCCCCCCCC(=O)OCC,inactive
3,CC[C@H](C)[C@@H](C(=O)O)n1sc2ccccc2c1=O,inactive
4,O=C(NS(=O)(=O)/C=C/c1cccs1)c1ccc(F)cc1Br,inactive
5,CC(=O)O[C@H]1C[C@@H]2CC[C@@H]3[C@H](CC[C@@]4(C)[C@H]3C[C@H]([N+]3(C)CCCCC3)[C@@H]4OC(C)=O)[C@@]2(C)C[C@@H]1N1CCCCC1,inactive
6,CC(C)(C)c1cc(CCC(=O)OCC(COC(=O)CCc2cc(C(C)(C)C)c(O)c(C(C)(C)C)c2)(COC(=O)CCc2cc(C(C)(C)C)c(O)c(C(C)(C)C)c2)COC(=O)CCc2cc(C(C)(C)C)c(O)c(C(C)(C)C)c2)cc(C(C)(C)C)c1O,inactive
7,CN(C)C/C=C(/c1ccc(Br)cc1)c1cccnc1,inactive
8,O=c1[nH]cnc2ccccc12,inactive
9,Cc1ccc(C(=O)C(C)CN2CCCCC2)cc1 (centres undefined),inactive
10,CC(C)c1ccccc1C(C)C,inactive
11,CC(C)(C)c1ccc(S)cc1,inactive
12,CC(=O)[C@@]1(O)CC[C@H]2[C@@H]3C[C@H](C)C4=CC(=O)CC[C@]4(C)[C@H]3CC[C@@]21C,inactive
13,C#CCOC(=O)[C@@H](C)Oc1ccc(Oc2ncc(Cl)cc2F)cc1,inactive
14,N#CCc1cccc(C(F)(F)F)c1,inactive
15,CN(C)CC[C@@H](c1ccc(Br)cc1)c1ccccn1,inactive
16,CC1=CC(=O)/C(=C(/C)O)C(=O)O1,inactive
17,O=C(NN1CCCC1)NS(=O)(=O)c1ccc(Cl)cc1,inactive
18,Nc1nc(N)c(-c2ccccc2)s1,inactive
19,Oc1ccc(C(O)CNCCCCCCNCC(O)c2ccc(O)c(O)c2)cc1O (centres undefined),inactive
20,O=C(CC(=O)c1ccccc1)c1ccccc1,inactive

row,SMILES,Potency
1,OC(CCN1CCCCC1)(c1ccccc1)C1CCCCC1 (centres undefined),inactive
2,O=C1Nc2cc(Cl)ccc2Oc2ccccc21,inactive
3,CC(=O)/C=C/C1C(C)=CCCC1(C)C (centres undefined),inactive
4,Oc1ccc(O)c2c(O)cccc12,inactive
5,CCCCCOC(=O)COc1cc(N2C(=O)C3=C(CCCC3)C2=O)c(F)cc1Cl,inactive
6,Cn1c(NCCN(CCO)CCCc2ccc([N+](=O)[O-])cc2)cc(=O)n(C)c1=O,inactive
7,Cc1ccccn1,inactive
8,C=CC(C)(CCC=C(C)C)OC(=O)c1ccccc1 (centres undefined),inactive
9,O=S1(=O)c2cccc3cccc(c23)N1CCCN1CCN(c2ccc(F)cc2)CC1,inactive
10,Cc1ncsc1CCO,inactive
11,Cc1cc(C)c(S(=O)(=O)O)cc1N=Nc1cc(S(=O)(=O)O)c2ccccc2c1O,inactive
12,CCCCCOC(=O)c1ccc(O)cc1,inactive
13,O=[N+]([O-])c1cc[n+]([O-])cc1,inactive
14,CC(C)(Oc1ccc(Cl)cc1)C(=O)OCCCOC(=O)C(C)(C)Oc1ccc(Cl)cc1,inactive
15,CCCC(C)C,inactive
16,CN(c1nccc(=O)[nH]1)C1CCN(c2nc3ccccc3n2Cc2ccc(F)cc2)CC1,inactive
17,CCCC(=O)OCC,inactive
18,O=S1(=O)N=C(O)c2ccccc21,inactive
19,O=C(O)/C=C/c1cnc[nH]1,inactive

# Source: PubChem BioAssay (Tox21)
